The values that follow come from PubChem BioAssay AID1417 (Emory University Molecular Libraries Screening Center, 2008).

In all, about 1,100 compounds went through this assay and about 880 (80%) were called active. How the calls were made is not given here. The set was probably picked from earlier hits. The list shows a part of the results. Entries with a potency or affinity are not part of this list.

In the experiment the target is Induced myeloid leukemia cell differentiation protein Mcl-1 (Homo sapiens) (UniProt Q07820). Description: Mcl-1/Noxa binding inhibitor potency, dose response, biochemical, TR-FRET (AID 1417).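 Further: 100% = protein plus peptide without compound and 0% = peptide alone.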 The settings on record: Mcl-1/Noxa peptide interaction, cell-free TR-FRET (terbium/rhodamine), 2 h; at 54 µM (top of the series). (In general: TR-FRET usually uses a lanthanide donor and a delayed reading to cut background.)
Induced myeloid leukemia cell differentiation protein Mcl-1 (Homo sapiens), sequence (Q07820 whole entry, looked up): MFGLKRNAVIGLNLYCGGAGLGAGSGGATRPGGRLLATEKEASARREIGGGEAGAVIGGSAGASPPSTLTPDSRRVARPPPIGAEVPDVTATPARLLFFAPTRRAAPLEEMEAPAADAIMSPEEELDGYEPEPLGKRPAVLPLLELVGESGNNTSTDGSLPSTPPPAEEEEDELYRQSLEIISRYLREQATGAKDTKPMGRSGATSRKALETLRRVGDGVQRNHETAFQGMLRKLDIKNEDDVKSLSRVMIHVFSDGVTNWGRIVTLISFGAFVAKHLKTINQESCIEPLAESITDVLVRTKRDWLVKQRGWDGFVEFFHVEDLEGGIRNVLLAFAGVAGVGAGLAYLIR
In the case of `c1ccc(Nc2cccc(Nc3ccccc3)c2)cc1`, the percent of control (lower = inhibition) is 60.5% (inactive).

For the molecule `N=C1/C(=C\c2ccc(-c3ccc(C(=O)O)cc3)o2)C(=O)N=C2SC=C(c3ccccc3)N12`, the percent of control (lower = inhibition) was -1.95% (active).

As to `CCN1C(=O)/C(=C2/Sc3ccc(OC)cc3N2C)SC1=Nc1cccc(O)c1`, the percent of control (lower = inhibition) is 54.8% (inactive).

For the molecule `CN(C)c1ccc(NC(=O)Nc2cccc(Cl)c2)cc1`, the percent of control (lower = inhibition) was 49.6% (active).

For `CN(C)c1ccc(NC(=O)/C=C/c2c(Cl)cccc2Cl)cc1`, the percent of control (lower = inhibition) is 80.1% (inactive).

For the molecule `Cn1c(=O)c2c(nc(NCc3ccco3)n2CC(O)COc2ccccc2)n(C)c1=O` (stereo not drawn), the percent of control (lower = inhibition) was 81.3% (inactive).

Consider `CC1CCCCC1NC(=O)c1ccc2c(c1)[nH]c(=O)n2C1CCCC1` (stereo not drawn), for which the percent of control (lower = inhibition) is 86.3% (inactive).

Regarding `COc1ccccc1C1NC=C([N+](=O)[O-])C=C1[N+](=O)[O-]` (stereo not drawn), the percent of control (lower = inhibition) is 111% (inactive).
